KKLEB tox = CF airway cell cytotoxicity counter-screen; activity change (cytotoxicity), % at 5 µM; hit rate 0.36% among 360,000; AID 602141; KKLEB CF airway cells viability, ATPlite luminescence, overnight; stronger effect = lower value; cells stimulated with P. aeruginosa culture filtrate;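 active = corrected activity change at or below -50% at 5 µM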
PPC-1+TRAIL kill = PPC-1 cancer cell killing with TRAIL present; cell killing (% activity), % at 4 µM or 5 µM; hit rate 0.41% among 220,000; PPC-1 cells + TRAIL, ATPLite viability luminescence; AID 1443;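 active = cell killing above 50% in the first pass at 4 µM, then a duplicate retest at 5 µM averaging 50% or more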
CF NFkB inh = blocks PAF-induced NF-kB reporter in cystic fibrosis cells; KKLEB NF-kB-GFP reporter, GFP fluorescence overnight; inhibition, % at 5 µM; hit rate 0.86% among 360,000; AID 588850;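 active = at least 50% inhibition at 5 µM, scaled per plate between neutral and stimulator controls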;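 also: PAF is a Pseudomonas aeruginosa culture filtrate used as stimulus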
TRAIL sens C8 = sensitizes caspase-8 expressing cells to TRAIL; NB7+C8 cells + TRAIL, ATPlite viability luminescence; inhibition (viability loss, TRAIL sensitization), % at 10 µM; AID 624354; hit rate 1% among 360,000;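 active = compounds causing at least 50% loss of cell viability in the single-dose screen, relative to plate controls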
HIF-2a inh = HIF-2a inhibition. AID 624352. 786-0 RCC cells HIF-2a reporter, luciferase luminescence, overnight. inhibition, % at 18.8 µM. hit rate 0.72% among 360,000;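 active = inhibition of the luminescence signal of 40% or more relative to plate controls, in a single-dose primary screen at 18.75 µM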
Peg3 prom inh = inhibitors of Peg3 promoter. HeLa PEG-Prom luciferase reporter, luminescence, overnight. inhibition, % at 20 µM. AID 588405. hit rate 1.7% among 360,000;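 active = inhibition of at least 50% at 20 µM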
Mdm2 MdmX conf = Mdm2/MdmX (human) interaction inhibition, confirmed; hit rate 99% among 740; SaOS-2 split-luciferase Mdm2/MdmX complementation, luminescence; inhibition, % at 8 µM; shares compounds with HIF-2a inh;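 active = mean inhibition of the luminescence signal across two replicates at or above 26 percent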
Target sequence (O15151 whole entry, looked up): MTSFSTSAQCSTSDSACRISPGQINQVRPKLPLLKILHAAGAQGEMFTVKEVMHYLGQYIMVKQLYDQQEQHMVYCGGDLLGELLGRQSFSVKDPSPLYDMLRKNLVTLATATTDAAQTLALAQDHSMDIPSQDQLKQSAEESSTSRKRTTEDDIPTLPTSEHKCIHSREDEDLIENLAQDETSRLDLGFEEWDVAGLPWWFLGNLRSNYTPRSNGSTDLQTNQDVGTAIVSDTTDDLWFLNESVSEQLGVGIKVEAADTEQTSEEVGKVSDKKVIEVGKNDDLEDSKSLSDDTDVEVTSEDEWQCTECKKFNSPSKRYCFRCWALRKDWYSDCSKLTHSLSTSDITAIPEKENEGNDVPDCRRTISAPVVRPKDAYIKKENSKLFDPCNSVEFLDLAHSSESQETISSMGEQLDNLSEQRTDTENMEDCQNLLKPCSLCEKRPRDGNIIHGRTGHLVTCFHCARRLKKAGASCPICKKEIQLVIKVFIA
Target sequence (Q00987 whole entry, looked up): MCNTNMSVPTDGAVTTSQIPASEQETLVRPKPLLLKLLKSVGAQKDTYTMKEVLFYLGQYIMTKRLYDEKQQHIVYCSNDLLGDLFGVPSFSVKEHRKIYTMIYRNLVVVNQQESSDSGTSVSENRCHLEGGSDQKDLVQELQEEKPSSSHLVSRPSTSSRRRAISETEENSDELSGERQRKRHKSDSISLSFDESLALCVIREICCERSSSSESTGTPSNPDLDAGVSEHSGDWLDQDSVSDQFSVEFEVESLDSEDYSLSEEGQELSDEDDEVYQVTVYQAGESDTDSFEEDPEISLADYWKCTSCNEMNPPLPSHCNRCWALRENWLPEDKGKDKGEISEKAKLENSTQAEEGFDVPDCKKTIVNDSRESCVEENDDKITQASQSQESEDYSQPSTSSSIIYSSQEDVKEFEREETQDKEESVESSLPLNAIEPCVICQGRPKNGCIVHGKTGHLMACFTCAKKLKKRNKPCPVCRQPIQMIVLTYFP
HIF-2a conf = confirmation of HIF-2a inhibitors; AID 651580; hit rate 56% among 1,800; shares compounds with HIF-2a inh; 786-0 RCC cells, HIF-2a luciferase reporter luminescence, overnight; inhibition, % at 18.8 µM;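 active = mean inhibition across four replicates of at least 40 percent at the single tested concentration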
HIF-1a cs = inhibits HIF-1a reporter, a counter-screen for HIF-2a inhibitors. shares compounds with HIF-2a inh. MiaPaCa-2 HIF-1a luciferase reporter, desferoxamine, overnight. inhibition, % at 18.8 µM. hit rate 72% among 1,800;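 active = mean inhibition of the reporter signal across four replicates at the single tested dose of 50% or more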
Large screens that a line does not name were inactive (follow-up assays come after a bar, where shown). Sampled rows, rich in hits. Any-hit rate of the full collection: about 3.1%.

CSc1cccc(NC(=O)c2cnn3ccccc23)c1	none
CCc1[nH]nc2c1C(c1ccc(Br)s1)C(C#N)=C(N)O2 (configuration not stated)	HIF-2a inh 41 | HIF-2a conf inactive | HIF-1a cs inactive
CC(=O)O[C@@H]1C[C@H]2C(C)(C)C(=O)C=C[C@]2(C)[C@H]2CC[C@@]3(C)[C@H](c4ccoc4)OC(=O)[C@H]4O[C@]43[C@@]21C	HIF-2a inh 58 | HIF-2a conf 49 | HIF-1a cs 77
O=C(N/N=C/c1ccc2c(c1)OCO2)c1cccnc1	none (no result: PPC-1+TRAIL kill)
N#Cc1ccc(NN=Nc2ccccc2C#N)cc1	none (no result: PPC-1+TRAIL kill)
C[C@@H]1CN([C@@H](C)CO)C(=O)CCCn2nncc2CO[C@H]1CN(C)S(=O)(=O)c1ccc2ccccc2c1	none (no result: PPC-1+TRAIL kill)
O=C(NCCc1cccc(Cl)c1)c1ccc(OC2CCN(Cc3ccccn3)CC2)cc1	none (no result: PPC-1+TRAIL kill)
NC(=O)C1CCN(C(=O)c2ccc3c(=O)n(Cc4ccco4)c(SCc4ccc([N+](=O)[O-])cc4)nc3c2)CC1	none (no result: PPC-1+TRAIL kill)
N#CCc1ccc(NC(=O)/C=C/c2ccc([N+](=O)[O-])o2)cc1	HIF-2a inh 65, Peg3 prom inh 106 | HIF-2a conf 48 | HIF-1a cs 105
Cc1ccc(-n2nc3c(N4CCC(C(=O)NCCc5ccccc5C)CC4)nnc(C)c3c2C)cc1	HIF-2a inh 49, Peg3 prom inh 58 (no result: PPC-1+TRAIL kill) | HIF-2a conf inactive | HIF-1a cs inactive
Cc1ccc(Oc2c(C(N)=O)cc([N+](=O)[O-])cc2[N+](=O)[O-])cc1	KKLEB tox -95, CF NFkB inh 85, HIF-2a inh 94, Peg3 prom inh 106 | Mdm2 MdmX conf 102 | HIF-2a conf 74 | HIF-1a cs 102
CN(C)CCNC(=O)c1coc(=O)c(Br)c1	none
Cc1c(CCC(=O)O)c(=O)oc2cc3oc4c(c3cc12)CCCC4	HIF-2a inh 74 | HIF-2a conf 83 | HIF-1a cs inactive
Cc1noc(C)c1NC(=O)N(C)C[C@H]1Oc2ccc(NC(=O)NC3CCCCC3)cc2C(=O)N([C@H](C)CO)C[C@@H]1C	none (no result: PPC-1+TRAIL kill)
O=[N+]([O-])c1ccc(Oc2cccc(F)c2)c2ccncc12	HIF-2a inh 47 | HIF-2a conf inactive | HIF-1a cs 79
Cc1cc(C)c(C(=O)/C=C/c2cccc3ccccc23)c(=O)[nH]1	HIF-2a inh 84.8, Peg3 prom inh 96.2 | Mdm2 MdmX conf 102.7 | HIF-2a conf 92.2 | HIF-1a cs 105.1
COc1ccc(C(C)=O)cc1CSc1nnc(-c2ccc(Cl)cc2)n1-c1ccccc1	HIF-2a inh 41 | HIF-2a conf inactive | HIF-1a cs inactive
CCOC(=O)C1=C(C)NC2=C(C(=O)CC(c3cccs3)C2)C1c1cccs1 (configuration not stated)	HIF-2a inh 46.4 | HIF-2a conf 52.1 | HIF-1a cs 63.3
O=S1(=O)C[C@H](N2CC[C@@H](O)C2)[C@@H](COCc2ccccc2)N1	none (no result: PPC-1+TRAIL kill)
COc1ccc2cc3c(N)nn(C(=O)Cc4ccc(Cl)cc4)c3nc2c1	none
Cc1cc(C(=O)COC(=O)c2ccc[nH]c2=O)c(C)n1C	none
CCN1CCc2nc3ccccc3c(C(=O)Nc3ccc(NC(C)=O)cc3)c2C1	none
Cc1ccc(C)c(-n2nnnc2Sc2nnnn2-c2ccccc2)c1	KKLEB tox -68, CF NFkB inh 92, Peg3 prom inh 96 (no result: PPC-1+TRAIL kill) | Mdm2 MdmX conf 103
CCOC(=O)C1Nc2ccc(C(F)(F)F)cc2C2c3ccccc3CC12 (configuration not stated)	none (no result: PPC-1+TRAIL kill) | Mdm2 MdmX conf 66
COc1cc(C2c3cc4c(cc3OC(C)(N3CCCC3)C2C)OCO4)cc(OC)c1OC (configuration not stated)	none (no result: PPC-1+TRAIL kill)
CC(C#N)(Cc1ccccc1)Nc1ccccc1 (configuration not stated)	none (no result: PPC-1+TRAIL kill)
C/C(=N\NC(=O)c1cccc(Br)c1)c1ccccn1	none (no result: PPC-1+TRAIL kill) | Mdm2 MdmX conf 83
O=C(Nc1ccccc1-c1nc2ccccc2[nH]1)c1ccc(N2C(=O)CCC2=O)cc1	HIF-2a inh 44.8 | HIF-2a conf inactive | HIF-1a cs inactive
N#Cc1ccccc1S(=O)(=O)N1CCN(C(=O)C2CC(=O)N(c3ccc4c(c3)OCCO4)C2)CC1 (configuration not stated)	none (no result: PPC-1+TRAIL kill)
CC(NCC(=O)Nc1ccccc1C(=O)NC1CC1)c1ccc(S(C)(=O)=O)cc1 (configuration not stated)	none (no result: PPC-1+TRAIL kill)
CCCn1nc([N+](=O)[O-])c(C(C#N)c2nc3ccccc3s2)c(Cl)c1=O (configuration not stated)	KKLEB tox -55, HIF-2a inh 52 | Mdm2 MdmX conf 100
C[C@H](CO)N1C[C@H](C)[C@@H](CN(C)Cc2ccc(Oc3ccccc3)cc2)Oc2cc(Br)ccc2S1(=O)=O	none (no result: PPC-1+TRAIL kill)
CCOc1ccccc1N1C(=O)c2ccc(S(=O)(=O)c3ccc(C(=O)O)cc3)cc2C1=O	none (no result: PPC-1+TRAIL kill)
COc1ccc(Nc2ncnc3scc(-c4ccc(OC)cc4)c23)cc1	HIF-2a inh 42 | HIF-2a conf inactive | HIF-1a cs 58
Cc1ccc(C(=O)C(C(=O)/C=C/c2ccccc2)=C2SCCCS2)cc1	HIF-2a inh 93, Peg3 prom inh 109 | Mdm2 MdmX conf 103 | HIF-2a conf 86 | HIF-1a cs 103
CCOC(=O)Cc1csc(N/N=C/c2ccc(C(F)(F)F)cc2)n1	HIF-2a inh 58 | HIF-2a conf 58 | HIF-1a cs inactive
CCOC(=O)Cc1ccc(NC(=O)c2ccc(C(C)(C)C)cc2)cc1	HIF-2a inh 90 | HIF-2a conf 97 | HIF-1a cs 77
COc1ccc(C2/C=C\CN3CCC[C@H]3C(=O)N2Cc2ccc(F)cc2)cc1 (some centres not stated)	none (no result: PPC-1+TRAIL kill)
C=CCC(Nc1ccccc1)C12C=CC(O1)C(C(=O)OC)=C2C(=O)OC (configuration not stated)	HIF-2a inh 91.7, Peg3 prom inh 92.1 | HIF-2a conf 94.5 | HIF-1a cs 97.6
NC(=O)C1(c2ccccc2)OC1c1ccccc1 (configuration not stated)	none (no result: PPC-1+TRAIL kill)
CCOC(=O)N1CCN(S(=O)(=O)c2ccc(C(=O)Nc3sc4c(c3C(=O)OC)CCN(C)C4)cc2)CC1	HIF-2a inh 61, Peg3 prom inh 110 (no result: PPC-1+TRAIL kill) | HIF-2a conf inactive | HIF-1a cs 90
N#CC(CC(=O)OCc1ccccc1)NC(=O)OCc1ccccc1 (configuration not stated)	none (no result: PPC-1+TRAIL kill)
CCc1cc2c(-c3ccccc3)cc(=O)oc2cc1OC(C)C(C)=O (configuration not stated)	none (no result: PPC-1+TRAIL kill)
O=C(O)c1ccc(C=C(c2nc3ccccc3s2)c2nc3ccccc3s2)cc1	HIF-2a inh 50 | HIF-2a conf 52 | HIF-1a cs 92

Assay outcomes (PubChem)
